# Of roughly 8,800 targets only a part is listed; those with a hit were picked by preference. About 0.5% of all pairs of compound and target were hits.
# Compound: CN1CCN(CCOc2cc(OC3CCOCC3)c3c(Nc4c(Cl)ccc5c4OCO5)ncnc3c2)CC1 [saracatinib]
# Test: log2 fold change, soluble protein after heating vs DMSO (PISA); higher = thermal stabilisation; K562 lysate, 10 uM; active = over 0.2 and 3.5 SD of the protein, either way, in both replicates (recomputed)
# Outline: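 Dounce homogenisation of K562 pellets in PBS pH 7.4 with 1 mM MgCl2 produced a crude extract, used at 1 mg/mL protein. Exposure to 10 μM compound lasted 30 min, and aliquots were then heated for 3 min across 48°C-58°C, pooled and brought to 0.5% NP-40 at 4°C. The supernatant after 21,000xg for 90 min was quantified by TMTpro 16plex LC-MS/MS with channel sums equalised. Duplicate values are given as log-two fold change in thermal stability relative to solvent controls.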
# UniProt Q460N5, sequence (Q460N5 whole entry, looked up): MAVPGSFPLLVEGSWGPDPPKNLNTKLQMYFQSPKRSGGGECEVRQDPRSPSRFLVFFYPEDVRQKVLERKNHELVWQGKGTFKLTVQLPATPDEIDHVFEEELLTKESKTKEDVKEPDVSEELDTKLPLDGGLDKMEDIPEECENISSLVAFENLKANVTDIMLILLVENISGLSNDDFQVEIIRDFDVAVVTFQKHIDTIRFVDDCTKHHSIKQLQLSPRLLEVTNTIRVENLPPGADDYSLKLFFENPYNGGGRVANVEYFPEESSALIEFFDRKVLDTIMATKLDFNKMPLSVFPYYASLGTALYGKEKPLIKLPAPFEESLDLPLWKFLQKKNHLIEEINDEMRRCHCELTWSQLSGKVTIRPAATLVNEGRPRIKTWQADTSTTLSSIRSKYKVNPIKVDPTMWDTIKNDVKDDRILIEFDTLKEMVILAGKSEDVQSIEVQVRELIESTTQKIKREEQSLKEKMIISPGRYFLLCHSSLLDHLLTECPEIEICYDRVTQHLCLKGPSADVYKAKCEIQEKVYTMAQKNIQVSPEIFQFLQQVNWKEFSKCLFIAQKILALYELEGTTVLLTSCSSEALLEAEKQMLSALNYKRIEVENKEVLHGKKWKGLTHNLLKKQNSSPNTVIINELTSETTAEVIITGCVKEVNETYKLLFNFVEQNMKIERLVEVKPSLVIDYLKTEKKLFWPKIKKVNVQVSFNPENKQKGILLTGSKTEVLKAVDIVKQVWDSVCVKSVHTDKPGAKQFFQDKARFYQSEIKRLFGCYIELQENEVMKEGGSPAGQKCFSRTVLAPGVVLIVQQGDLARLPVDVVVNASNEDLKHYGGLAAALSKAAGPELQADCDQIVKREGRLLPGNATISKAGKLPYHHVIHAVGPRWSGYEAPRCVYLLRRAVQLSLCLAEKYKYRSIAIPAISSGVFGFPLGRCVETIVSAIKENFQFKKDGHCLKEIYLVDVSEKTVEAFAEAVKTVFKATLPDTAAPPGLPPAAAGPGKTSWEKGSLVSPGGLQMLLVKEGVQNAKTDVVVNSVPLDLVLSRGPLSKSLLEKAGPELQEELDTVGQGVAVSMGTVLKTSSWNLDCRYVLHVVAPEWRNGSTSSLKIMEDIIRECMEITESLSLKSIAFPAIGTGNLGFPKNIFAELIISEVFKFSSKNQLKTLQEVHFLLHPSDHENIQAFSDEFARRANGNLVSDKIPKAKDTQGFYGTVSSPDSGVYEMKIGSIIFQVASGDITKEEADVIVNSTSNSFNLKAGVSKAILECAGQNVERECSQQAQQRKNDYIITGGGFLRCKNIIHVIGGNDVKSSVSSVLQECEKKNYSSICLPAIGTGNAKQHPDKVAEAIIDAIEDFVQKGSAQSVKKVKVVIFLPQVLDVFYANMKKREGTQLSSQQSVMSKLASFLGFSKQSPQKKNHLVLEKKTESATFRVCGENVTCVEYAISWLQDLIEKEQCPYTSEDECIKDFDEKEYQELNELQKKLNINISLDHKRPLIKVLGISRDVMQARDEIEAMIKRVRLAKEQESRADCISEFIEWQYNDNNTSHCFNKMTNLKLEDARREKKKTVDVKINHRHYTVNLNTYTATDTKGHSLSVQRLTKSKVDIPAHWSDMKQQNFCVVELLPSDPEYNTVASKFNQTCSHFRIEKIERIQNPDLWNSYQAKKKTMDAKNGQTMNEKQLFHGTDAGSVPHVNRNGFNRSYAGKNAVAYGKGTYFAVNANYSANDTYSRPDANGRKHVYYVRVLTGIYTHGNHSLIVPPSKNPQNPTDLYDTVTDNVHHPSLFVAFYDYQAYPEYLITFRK
# UniProt Q96I59, sequence (Q96I59 whole entry, looked up): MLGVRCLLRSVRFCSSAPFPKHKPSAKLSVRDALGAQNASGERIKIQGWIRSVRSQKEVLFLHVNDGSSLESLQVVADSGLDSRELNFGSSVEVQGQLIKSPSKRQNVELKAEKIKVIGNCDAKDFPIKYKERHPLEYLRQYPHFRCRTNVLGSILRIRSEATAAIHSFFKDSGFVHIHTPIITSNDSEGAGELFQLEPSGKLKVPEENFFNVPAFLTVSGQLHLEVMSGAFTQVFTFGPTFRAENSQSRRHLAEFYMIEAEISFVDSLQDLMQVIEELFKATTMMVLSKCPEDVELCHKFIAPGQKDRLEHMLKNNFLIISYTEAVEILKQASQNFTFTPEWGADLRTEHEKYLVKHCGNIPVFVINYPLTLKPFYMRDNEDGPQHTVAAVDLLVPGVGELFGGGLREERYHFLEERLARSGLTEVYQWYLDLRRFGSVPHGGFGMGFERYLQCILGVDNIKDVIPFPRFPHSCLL
# UniProt Q6ZNJ1, sequence (Q6ZNJ1 whole entry, looked up): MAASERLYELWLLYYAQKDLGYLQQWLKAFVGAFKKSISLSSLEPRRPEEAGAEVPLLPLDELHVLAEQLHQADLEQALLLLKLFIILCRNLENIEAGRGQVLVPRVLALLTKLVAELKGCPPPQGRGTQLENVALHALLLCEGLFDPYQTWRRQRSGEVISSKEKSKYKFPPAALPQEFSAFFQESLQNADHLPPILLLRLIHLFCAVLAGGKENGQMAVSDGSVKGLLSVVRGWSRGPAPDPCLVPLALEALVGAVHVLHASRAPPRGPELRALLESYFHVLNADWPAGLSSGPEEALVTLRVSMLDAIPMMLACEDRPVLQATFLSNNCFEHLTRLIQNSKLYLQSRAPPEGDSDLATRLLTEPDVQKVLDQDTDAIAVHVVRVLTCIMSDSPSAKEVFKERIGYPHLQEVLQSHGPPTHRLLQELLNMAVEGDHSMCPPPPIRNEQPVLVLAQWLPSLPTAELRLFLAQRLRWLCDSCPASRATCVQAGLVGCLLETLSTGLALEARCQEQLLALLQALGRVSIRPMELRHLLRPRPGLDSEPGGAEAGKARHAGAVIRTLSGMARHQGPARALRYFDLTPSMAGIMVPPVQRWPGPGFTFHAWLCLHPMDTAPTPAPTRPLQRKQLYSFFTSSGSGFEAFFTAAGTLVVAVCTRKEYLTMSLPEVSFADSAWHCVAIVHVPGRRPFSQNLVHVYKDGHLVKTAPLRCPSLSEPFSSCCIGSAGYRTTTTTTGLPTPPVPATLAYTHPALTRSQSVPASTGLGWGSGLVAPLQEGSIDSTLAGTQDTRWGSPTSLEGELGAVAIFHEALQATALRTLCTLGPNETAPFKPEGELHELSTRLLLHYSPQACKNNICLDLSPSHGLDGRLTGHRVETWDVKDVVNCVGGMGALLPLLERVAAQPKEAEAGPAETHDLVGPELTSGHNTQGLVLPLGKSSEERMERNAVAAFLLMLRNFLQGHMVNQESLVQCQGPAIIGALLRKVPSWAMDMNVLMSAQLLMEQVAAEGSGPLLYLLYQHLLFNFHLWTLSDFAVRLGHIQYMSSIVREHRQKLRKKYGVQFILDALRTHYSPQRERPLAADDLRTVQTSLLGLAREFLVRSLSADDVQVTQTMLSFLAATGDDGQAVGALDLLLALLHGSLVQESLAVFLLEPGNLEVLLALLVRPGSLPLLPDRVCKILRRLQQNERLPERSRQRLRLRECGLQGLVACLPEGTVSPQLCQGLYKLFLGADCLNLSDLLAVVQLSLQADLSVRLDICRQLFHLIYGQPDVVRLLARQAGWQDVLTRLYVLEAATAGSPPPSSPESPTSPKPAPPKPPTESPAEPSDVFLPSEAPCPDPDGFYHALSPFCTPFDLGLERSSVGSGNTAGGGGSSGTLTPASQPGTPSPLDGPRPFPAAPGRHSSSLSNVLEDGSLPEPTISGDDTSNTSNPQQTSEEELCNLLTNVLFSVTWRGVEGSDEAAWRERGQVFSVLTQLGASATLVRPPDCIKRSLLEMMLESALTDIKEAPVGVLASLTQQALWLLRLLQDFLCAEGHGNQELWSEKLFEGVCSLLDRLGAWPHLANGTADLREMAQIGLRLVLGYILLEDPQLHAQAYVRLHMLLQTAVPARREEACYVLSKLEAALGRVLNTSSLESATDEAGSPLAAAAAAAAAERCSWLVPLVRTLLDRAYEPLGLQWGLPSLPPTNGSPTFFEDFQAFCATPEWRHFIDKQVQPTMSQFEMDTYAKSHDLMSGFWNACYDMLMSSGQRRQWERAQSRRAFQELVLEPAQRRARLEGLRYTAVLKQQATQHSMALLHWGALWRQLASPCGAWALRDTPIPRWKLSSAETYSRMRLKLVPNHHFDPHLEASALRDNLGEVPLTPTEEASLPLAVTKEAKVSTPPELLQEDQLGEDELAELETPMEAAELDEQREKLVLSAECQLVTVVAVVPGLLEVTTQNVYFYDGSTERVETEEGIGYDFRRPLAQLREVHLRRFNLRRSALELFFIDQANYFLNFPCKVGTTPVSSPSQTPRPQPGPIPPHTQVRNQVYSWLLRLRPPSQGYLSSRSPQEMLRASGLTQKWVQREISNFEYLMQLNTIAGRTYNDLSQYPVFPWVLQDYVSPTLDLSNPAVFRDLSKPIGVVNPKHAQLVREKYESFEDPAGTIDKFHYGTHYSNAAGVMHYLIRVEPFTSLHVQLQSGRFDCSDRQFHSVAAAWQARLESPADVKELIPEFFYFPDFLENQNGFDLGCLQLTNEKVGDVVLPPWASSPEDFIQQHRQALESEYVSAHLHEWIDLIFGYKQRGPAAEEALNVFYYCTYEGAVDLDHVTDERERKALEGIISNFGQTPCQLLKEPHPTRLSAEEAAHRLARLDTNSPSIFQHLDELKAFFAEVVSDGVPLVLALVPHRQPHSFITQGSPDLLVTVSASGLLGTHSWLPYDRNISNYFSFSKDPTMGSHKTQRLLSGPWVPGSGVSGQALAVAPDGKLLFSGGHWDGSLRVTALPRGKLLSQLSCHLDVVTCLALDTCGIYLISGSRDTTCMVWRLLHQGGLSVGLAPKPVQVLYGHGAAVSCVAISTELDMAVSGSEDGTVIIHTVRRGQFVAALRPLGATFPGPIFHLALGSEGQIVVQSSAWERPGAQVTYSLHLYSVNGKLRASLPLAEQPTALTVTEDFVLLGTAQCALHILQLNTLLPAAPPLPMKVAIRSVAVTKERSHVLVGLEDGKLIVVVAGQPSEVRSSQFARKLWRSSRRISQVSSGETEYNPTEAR
# UniProt O00483, sequence (O00483 whole entry, looked up): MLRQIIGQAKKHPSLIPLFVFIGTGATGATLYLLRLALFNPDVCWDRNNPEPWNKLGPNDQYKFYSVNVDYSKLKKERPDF
row,Target,log2 fold change
1,NFAT5 isoform 5 (UniProt O94916),0.038 (inactive)
2,NQO1 (UniProt P15559),0.155 (inactive)
3,OARD1 (UniProt Q9Y530),0.006 (inactive)
4,NARS2 (UniProt Q96I59),0.001 (inactive)
5,OPA1 isoform 2 (UniProt O60313),0.007 (inactive)
6,NFKBIB (UniProt Q15653),-0.013 (inactive)
7,NCAPH (UniProt Q15003),-0.016 (inactive)
8,OCRL (UniProt Q01968),0.027 (inactive)
9,NNT (UniProt Q13423),-0.025 (inactive)
10,NEXN (UniProt Q0ZGT2),0.026 (inactive)
11,NR3C1 isoform 3 (UniProt P04150),0.072 (inactive)
12,NGLY1 (UniProt Q96IV0),0.013 (inactive)
13,NUMBL (UniProt Q9Y6R0),0.052 (inactive)
14,PAFAH1B3 (UniProt Q15102),0.013 (inactive)
15,OLA1 (UniProt Q9NTK5),-0.003 (inactive)
16,NUMB (UniProt P49757),0.024 (inactive)
17,OSBPL3 isoform 2 (UniProt Q9H4L5),0.04 (inactive)
18,NFATC2 (UniProt Q13469),0.014 (inactive)
19,PARP14 (UniProt Q460N5),0.119 (inactive)
20,MTHFD1L (UniProt B7ZM99),0.004 (inactive)
21,NSA2 (UniProt O95478),-0.084 (inactive)
22,NBEAL2 (UniProt Q6ZNJ1),0.013 (inactive)
23,NDUFA4 (UniProt O00483),0.018 (inactive)

# — the supplement of paper PMC10849652
